Reference: PubChem BioAssay (NCI)
The panel holds about 79,000 compounds, 15% with a hit somewhere; the sample as a whole holds those more often. The source made the active and inactive calls. No stated cut-off is given here; in the data, active means growth inhibition above about 70%; inactive means the rest.

Columns and labels:
[1] = NCI Yeast Anticancer Drug Screen. Data for the rad50 strain (AID 155);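 further: 0% = growth of vehicle-only cultures of the same strain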; settings: S. cerevisiae rad50 strain growth inhibition; at 50.0 µM; hits give high values
Summary of the method: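 Vehicle-treated cultures provide the reference for the growth inhibition reported for compound-exposed, repair-deficient yeast.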

[2] = NCI Yeast Anticancer Drug Screen. Data for the mec2-1 strain (AID 157); settings: S. cerevisiae mec2-1 strain, at 50.0 µM, hits give high values
Summary of the method: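 mec2-1 yeast strain, carrying an alteration in DNA damage repair or cell cycle control, was exposed to compounds; growth inhibition was measured relative to vehicle-treated controls.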

[3] = NCI Yeast Anticancer Drug Screen. Data for the sgs1 mgt1 strain (AID 161);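 further: 0% = growth of cultures given vehicle only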; settings: S. cerevisiae sgs1 mgt1 strain, at 50.0 µM, hits give high values
Summary of the method: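 This yeast growth screen uses a strain with defined DNA-repair lesions; compound-treated growth is compared with vehicle-treated growth.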

[4] = NCI Yeast Anticancer Drug Screen. Data for the cln2 rad14 strain (AID 165);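 further: 0% = growth equal to vehicle treated cultures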; settings: S. cerevisiae cln2 rad14 strain, at 50.0 µM, hits give high values
Summary of the method: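 Yeast carrying cln2 and rad14 alterations (cell cycle control and DNA damage repair) were exposed to compounds. Growth inhibition was measured against vehicle-treated controls.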

[5] = NCI Yeast Anticancer Drug Screen. Data for the bub3 strain (AID 167); settings: S. cerevisiae bub3 mutant strain, at 50.0 µM, hits give high values
Summary of the method: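 Mutant yeast screening strain plus compound; vehicle-treated cultures serve as the 0% inhibition reference.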

[6] = NCI Yeast Anticancer Drug Screen. Data for the mlh1 rad18 strain (AID 175); settings: S. cerevisiae mlh1 rad18 strain growth inhibition; at 50.0 µM; hits give high values
Summary of the method: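 Growth inhibition of the yeast strain was measured after compound exposure and expressed relative to vehicle-treated controls. The strain carries defined defects in DNA damage repair.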

Measured: growth inhibition

CCOC(=O)NCCNC(=O)OCC
inactive: [1] 8.8% | [2] 0.3% | [3] 1.45% | [4] 6.65% | [5] -11.7% | [6] 3.6%

CCC(C1=CCCCC1)c1nc2c([nH]1)c(=O)n(C)c(=O)n2C (stereo unspecified)
inactive: [1] 7.95% | [2] 8.5% | [3] 23.6% | [4] 8.65% | [5] 17.6% | [6] 45.5%

COC1OC2COC(c3ccccc3)OC2C(OC(C)=O)C1OS(=O)(=O)c1ccc(C)cc1 (stereo unspecified)
inactive: [1] -2.7% | [2] 14.1% | [3] -5.35% | [4] 3.35% | [5] -4.65% | [6] 28.8%

CN=C(NC#N)NCCSCc1nc[nH]c1C
inactive: [1] 20.3% | [2] 16.8% | [3] -17.5% | [4] -5.2% | [5] -16.6% | [6] -29.2%

CCOC(=O)CC(c1ccccc1)C(C#N)(c1ccccc1)N(C)C (stereo unspecified)
inactive: [1] 27.9% | [2] 19.5% | [3] 40.8% | [4] 18% | [5] 30.4% | [6] 33.5%

Cc1ccc(Cl)cc1NC(=O)Oc1cc(C)c(Cl)c(C)c1
inactive: [1] 1% | [2] 8.2% | [3] -4.1% | [4] 6.85% | [5] 25.7% | [6] 4.35%

CC(=O)OCC1OC(OC(C)=O)C(Nc2ncnc3nc[nH]c23)C(OC(C)=O)C1OC(C)=O (stereo unspecified)
inactive: [1] 28.1% | [2] 23.9% | [3] 49.9% | [4] 11.6% | [5] 16.5% | [6] 37.8%

O=C(O)c1ccc(Nc2nc3ccccc3nc2C(=O)O)cc1
inactive: [1] -19.2% | [2] -26.8% | [3] -33.2% | [4] 7.05% | [5] -13.2% | [6] -0.9%

Cc1ccc2ccccc2c1Br
inactive: [1] -4.55% | [2] -0.85% | [3] 1.6% | [4] -14.8% | [5] -3.2% | [6] -8.55%

O=C1C(Cl)N(c2c(Cl)cccc2Cl)C1c1c[nH]c2ccccc12 (stereo unspecified)
inactive: [1] -35.5% | [2] -43.6% | [3] -34.2% | [4] -22.4% | [5] -20.9% | [6] -41.8%

CN(C)Cc1ccc2ccccc2c1CC(O)(c1ccccc1)c1ccccc1
inactive: [1] 26.3% | [2] -2.05% | [3] 9.55% | [4] 2.25% | [5] 0.85% | [6] 7.35%

CC(=O)Nc1cc2c(cc1Cl)-c1cc(Cl)c(Cl)cc1C2=O
inactive: [1] -18.1% | [2] -2.55% | [3] -9.85% | [4] -25.1% | [5] -20.7% | [6] -17.5%

Cc1ccc(S(=O)(=O)N/N=C2\C3CC4CC(C3)C2C4)cc1 (stereo unspecified)
inactive: [1] -21% | [2] -24.1% | [3] -12.9% | [4] -6.5% | [5] -6.25% | [6] -15.2%

Cc1cc(C=O)c(C)[nH]1
inactive: [1] 3.9% | [2] -3.55% | [3] -2.4% | [4] -11.2% | [5] 1.55% | [6] -4.4%

Cc1nc(C(=O)O)c(C(=O)O)[nH]1
inactive: [1] -4.4% | [2] -15.1% | [3] -10.9% | [4] -1.7% | [5] -7.75% | [6] 1.2%

O=C(c1ccccc1)C(c1ccccc1)C1(O)C(=O)Nc2ccc(Br)cc21 (stereo unspecified)
inactive: [1] 0.9% | [2] 7.35% | [3] -0.15% | [4] 16.1% | [5] 54.9% | [6] 7.1%

CCCOP(=O)(CCCP(=O)(OCCC)OCCC)OCCC
inactive: [1] -8.4% | [2] -9.6% | [3] 0.5% | [4] -25.6% | [5] 6.2% | [6] -12.5%

Cc1ccc(Cl)cc1N
inactive: [1] 11.8% | [2] 31.1% | [3] 8.25% | [4] -27% | [5] 0.85% | [6] 18.8%

COc1nc2[nH]ccc2c(=O)n1C
inactive: [1] -10.9% | [2] -20.1% | [3] -9.1% | [4] 10.3% | [5] -10.4% | [6] 17.4%

CCC(c1ccco1)C(C#N)C(=O)OC(C)(C)C (stereo unspecified)
inactive: [1] -11.8% | [2] -21.9% | [3] -1.05% | [4] -5.8% | [5] -16.3% | [6] -27.7%

Oc1ccc(Cl)cc1/C=N\N=C\c1cc(Cl)ccc1O
inactive: [1] -50.3% | [2] -1.1% | [3] 5.75% | [4] -36.1% | [5] 3.15% | [6] 8.85%

Cn1c(=O)ccc2c(=O)c3c(ccc4ccccc43)oc21
inactive: [1] -10.1% | [2] -12.3% | [3] -28.1% | [4] -10.1% | [5] -7.05% | [6] -23.9%

N#Cc1ccc(OCCCCOc2ccc([N+](=O)[O-])cc2Cl)cc1
inactive: [1] 5.75% | [2] -10.7% | [3] -19.4% | [4] -3.8% | [5] 4.65% | [6] 20%

CC12CCC3=C(CCc4cc(O)ccc43)C1CCC2=O (stereo unspecified)
inactive: [1] -4.8% | [2] 9.75% | [3] 5.8% | [4] -34.5% | [5] -7.95% | [6] 4.4%

NS(=O)(=O)c1ccc(NC(=O)C2C(=O)N(c3ccc(S(N)(=O)=O)cc3)C(=O)/C2=N/O)cc1 (stereo unspecified)
inactive: [1] 9.55% | [2] 0.25% | [3] 9.8% | [4] -26.4% | [5] 2% | [6] 33.1%

C#CCOCCC(C(=O)O)C(=O)O
inactive: [1] 9.9% | [2] 5.45% | [3] 8.6% | [4] -1.7% | [5] 11.9% | [6] 2.7%

O=c1ccc(=O)n(-c2ccc(Cl)cc2)[nH]1
inactive: [1] -8.1% | [2] -21.8% | [3] -12.7% | [4] 23.4% | [5] -6% | [6] -9.9%

CCOC(=O)c1cc(N)c(C(=O)OCC)cc1N
inactive: [1] 4.15% | [2] -16.5% | [3] -1.3% | [4] 3.6% | [5] 8.65% | [6] 10.3%

c1ccc(CN2CCC(N3CCCC3)CC2)cc1
inactive: [1] -22.7% | [2] -26.1% | [3] -22% | [4] 10.7% | [5] -23.3% | [6] -29.9%

O=C1C(Cl)=C(N(C(=O)c2ccccc2)C(=O)c2ccccc2)C(=O)c2ccccc21
inactive: [1] 6.6% | [2] -3.7% | [6] -51.6%
active: [3] 83.2% | [4] 74% | [5] 86%

C=CC(=O)Nc1ccc(Br)cc1
inactive: [1] 2.85% | [2] -9.2% | [3] -4.35% | [4] -6.9% | [5] 8.65% | [6] 2.35%

NS(=O)(=O)c1ccc(NC(=S)/N=C\c2c(O)[nH]c(=O)[nH]c2=O)cc1
inactive: [1] -13% | [2] -16.3% | [3] -18.3% | [4] 15.7% | [5] -12.6% | [6] -11%

CCCc1c(O)ccc(C)c1C
inactive: [1] 14.6% | [2] 2.5% | [3] 1.1% | [4] -36.2% | [5] -7.35% | [6] 32.4%

CCOc1c(N=Nc2ccccc2Cl)c(C)nn1C(N)=S
inactive: [1] -14.2% | [2] 8.7% | [3] 45.5% | [4] -2.25% | [5] 53.4% | [6] 49.4%

S=C1Nc2ccccc2C2CC=NN12 (stereo unspecified)
inactive: [1] -1.75% | [2] -4.15% | [3] 10.6% | [4] -30% | [5] -44.6% | [6] 29.4%

CN(C)c1ccc(NN=C2SC(=Nc3ccccc3)C(=Nc3ccccc3)S2)cc1
inactive: [1] 41.5% | [2] -17.9% | [3] -10.2% | [4] 18.1% | [5] 25.2% | [6] 8.15%

CC1CC2(CCC1OCc1ccccc1)OCCO2 (stereo unspecified)
inactive: [1] 0.25% | [2] -6.85% | [3] -2.3% | [4] 2.2% | [5] 13.3% | [6] -1.7%

Cn1c(=O)c(C#N)c2n(C)c3ccccc3n2c1=O
inactive: [1] 64.8% | [2] 17.4% | [3] 13.8% | [4] 2.25% | [5] -36.1% | [6] -0.15%

Cc1ccc(/C=N/NS(=O)(=O)c2ccccc2)cc1
inactive: [1] 18.4% | [2] 13.8% | [3] 15.6% | [4] -16.7% | [5] 12.1% | [6] 24.9%

Cc1cccc(Cl)c1NC(=O)c1ccc(C(=O)Nc2c(C)cccc2Cl)cc1
inactive: [1] -3% | [2] -17.1% | [3] 5.25% | [4] 4.05% | [5] 2.6% | [6] -12.1%

CN(C)CC1CCCCCCC1=O (stereo unspecified)
inactive: [1] -6.45% | [2] 12.7% | [3] -8.55% | [4] -8.1% | [5] -8.85% | [6] 12.8%
